Measurements: the supplement of paper PMC8728848
The sample as a whole holds a higher share of the strongest signals than the screen did.

Tests used:
Assay in all cases: glycan array binding signal (z-score within array); higher = stronger binding
Settings in all cases: glycan notation: IUPAC condensed, linker removed
[1] = target: Fuc(a1-2)Gal(b1-4)GlcNAc(b1-6)GalNAc
Summary of the method: (§1)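 The binding signal is a Z-score computed within each array. Data were drawn from 3228 arrays in the Consortium for Functional Glycomics database, restricted to those with a known protein sequence. Scores were averaged over arrays of the same protein sequence at different concentrations or buffers, and over linkers, and negative values can be taken as non-binding.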

[2] = target: Fuc(a1-2)[Gal(a1-4)]Gal(b1-4)GlcNAc
Summary of the method: as §1

[3] = target: Fuc(a1-2)[GalNAc(a1-3)]Gal
Summary of the method: as §1

[4] = target: Fuc(a1-2)[GalNAc(a1-3)]Gal(b1-4)GlcNAc(b1-2)Man
Summary of the method: as §1

Fuc(a1-3)GlcNAc = target: Fuc(a1-3)GlcNAc
Summary of the method: as §1

[5] = target: Fuc(a1-3)[Gal(b1-4)]GlcNAc(b1-2)Man
Summary of the method: as §1

[6] = target: Fuc(a1-3)[Gal(b1-4)]GlcNAc(b1-3)Gal(b1-4)[Fuc(a1-3)]GlcNAc(b1-3)Gal(b1-4)[Fuc(a1-3)]GlcNAc
Summary of the method: as §1

Gal(a1-2)Gal = target: Gal(a1-2)Gal
Summary of the method: as §1

Gal(a1-3)Gal(b1-4)Glc = target: Gal(a1-3)Gal(b1-4)Glc
Summary of the method: as §1

[7] = target: Gal(b1-3)GlcNAc(b1-2)Man(a1-3)[Gal(b1-3)GlcNAc(b1-2)Man(a1-6)]Man(b1-4)GlcNAc(b1-4)[Fuc(a1-6)]GlcNAc
Summary of the method: as §1

[8] = target: Gal(b1-3)[Fuc(a1-4)]GlcNAc(b1-3)Gal(b1-4)[Fuc(a1-3)]GlcNAc
Summary of the method: as §1

[9] = target: Gal(b1-4)GlcNAc(b1-2)Man(a1-3)[Gal(b1-4)GlcNAc(b1-2)Man(a1-6)]Man(b1-4)GlcNAc(b1-4)[Fuc(a1-6)]GlcNAc
Summary of the method: as §1

[10] = target: Gal(b1-4)GlcNAc(b1-2)[Gal(b1-4)GlcNAc(b1-6)]Man(a1-6)[Gal(b1-4)GlcNAc(b1-2)Man(a1-3)]Man(b1-4)GlcNAc(b1-4)[Fuc(a1-6)]GlcNAc
Summary of the method: as §1

[11] = target: Gal(b1-4)GlcNAc(b1-3)Gal(b1-3)GlcNAc
Summary of the method: as §1

[12] = target: Gal(b1-4)GlcNAc(b1-3)Gal(b1-4)GlcNAc(b1-2)Man(a1-3)[Gal(b1-4)GlcNAc(b1-3)Gal(b1-4)GlcNAc(b1-2)Man(a1-6)]Man(b1-4)GlcNAc(b1-4)[Fuc(a1-6)]GlcNAc
Summary of the method: as §1

[13] = target: Gal(b1-4)GlcNAc(b1-3)Gal(b1-4)GlcNAc(b1-3)Gal(b1-4)GlcNAc
Summary of the method: as §1

[14] = target: Gal(b1-4)GlcNAc(b1-3)Gal(b1-4)GlcNAc(b1-3)Gal(b1-4)GlcNAc(b1-3)Gal(b1-4)GlcNAc(b1-3)Gal(b1-4)GlcNAc(b1-2)Man(a1-3)[Gal(b1-4)GlcNAc(b1-3)Gal(b1-4)GlcNAc(b1-3)Gal(b1-4)GlcNAc(b1-3)Gal(b1-4)GlcNAc(b1-3)Gal(b1-4)GlcNAc(b1-2)Man(a1-6)]Man(b1-4)GlcNAc(b1-4)[Fuc(a1-6)]GlcNAc
Summary of the method: as §1

[15] = target: Gal(b1-4)GlcNAc(b1-3)GalNAc
Summary of the method: as §1

Gal(b1-4)GlcNAc6P = target: Gal(b1-4)GlcNAc6P
Summary of the method: as §1

[16] = target: GalNAc(a1-3)GalNAc(b1-3)Gal(a1-4)Gal(b1-4)GlcNAc
Summary of the method: as §1

[17] = target: GalNAc(b1-3)Gal(a1-4)Gal(b1-4)GlcNAc
Summary of the method: as §1

[18] = target: GalNAc(b1-4)GlcNAc(b1-2)Man(a1-3)[GalNAc(b1-4)GlcNAc(b1-2)Man(a1-6)]Man(b1-4)GlcNAc(b1-4)GlcNAc
Summary of the method: as §1

[19] = target: GlcA3S(b1-3)Gal(b1-4)GlcNAc(b1-2)Man
Summary of the method: as §1

[20] = target: GlcNAc(a1-4)Gal(b1-3)GlcNAc
Summary of the method: as §1

[21] = target: GlcNAc(b1-2)Man(a1-3)[GlcNAc(b1-2)Man(a1-6)]Man(b1-4)GlcNAc(b1-4)GlcNAc
Summary of the method: as §1

[22] = target: GlcNAc(b1-2)Man(a1-3)[GlcNAc(b1-2)Man(a1-6)]Man(b1-4)GlcNAc(b1-4)[Fuc(a1-6)]GlcNAc
Summary of the method: as §1

[23] = target: GlcNAc(b1-2)[GlcNAc(b1-4)]Man(a1-3)[GlcNAc(b1-4)][GlcNAc(b1-2)Man(a1-6)]Man(b1-4)GlcNAc(b1-4)GlcNAc
Summary of the method: as §1

[24] = target: GlcNAc(b1-2)[GlcNAc(b1-6)]Man(a1-6)[GlcNAc(b1-2)Man(a1-3)]Man(b1-4)GlcNAc(b1-4)[Fuc(a1-6)]GlcNAc
Summary of the method: as §1

[25] = target: GlcNAc(b1-3)Gal(b1-4)GlcNAc(b1-2)Man(a1-3)[GlcNAc(b1-3)Gal(b1-4)GlcNAc(b1-2)Man(a1-6)]Man(b1-4)GlcNAc(b1-4)[Fuc(a1-6)]GlcNAc
Summary of the method: as §1

[26] = target: GlcNAc(b1-3)Gal(b1-4)GlcNAc(b1-3)Gal(b1-4)GlcNAc(b1-2)Man(a1-3)[GlcNAc(b1-3)Gal(b1-4)GlcNAc(b1-3)Gal(b1-4)GlcNAc(b1-2)Man(a1-6)]Man(b1-4)GlcNAc(b1-4)[Fuc(a1-6)]GlcNAc
Summary of the method: as §1

B1: PhoSpL (Pholiota squarrosa) (peptide)
chain: APVPVTKLVCDGDTYKCTAYLDFGDGRWVAQWDTNVFHTG
glycan array binding signal (z-score) [1]: -0.46 | glycan array binding signal (z-score) [2]: 0.637 | glycan array binding signal (z-score) [3]: -0.032 | glycan array binding signal (z-score) [4]: 0.067 | glycan array binding signal (z-score) (Fuc(a1-3)GlcNAc): -0.427 | glycan array binding signal (z-score) [5]: -0.336 | glycan array binding signal (z-score) [6]: -0.179 | glycan array binding signal (z-score) (Gal(a1-2)Gal): -0.168 | glycan array binding signal (z-score) (Gal(a1-3)Gal(b1-4)Glc): 0.101 | glycan array binding signal (z-score) [7]: 6.05 | glycan array binding signal (z-score) [8]: -0.256 | glycan array binding signal (z-score) [9]: 13.4 | glycan array binding signal (z-score) [10]: 8.42 | glycan array binding signal (z-score) [11]: 0.027 | glycan array binding signal (z-score) [12]: 1.94 | glycan array binding signal (z-score) [13]: -0.517 | glycan array binding signal (z-score) [14]: 0.488 | glycan array binding signal (z-score) [15]: -0.135 | glycan array binding signal (z-score) (Gal(b1-4)GlcNAc6P): -0.747 | glycan array binding signal (z-score) [16]: 0.539 | glycan array binding signal (z-score) [17]: 0.249 | glycan array binding signal (z-score) [18]: 1.41 | glycan array binding signal (z-score) [19]: -0.16 | glycan array binding signal (z-score) [20]: -0.307 | glycan array binding signal (z-score) [21]: -0.238 | glycan array binding signal (z-score) [22]: 4.77 | glycan array binding signal (z-score) [23]: -0.113 | glycan array binding signal (z-score) [24]: 4.35 | glycan array binding signal (z-score) [25]: 2.47 | glycan array binding signal (z-score) [26]: 1.44
